{
  "source": "PubChem BioAssay (EPA / NIEHS)",
  "note": "Inconclusive results are not listed. Calls of active or inactive are those of the source. Rule for the calls: active = hit-call score of the fitted dose curve at least 0.9, where 1 is the maximum; inconclusive = response in the unintended direction; inactive = score below 0.9.",
  "data": [
    {"experiment": "ACEA_ER_AUC_viability: ACEA Biosciences xCELLigence Real-Time Cell Analysis on Estrogen Receptor Agonism for Viability (AID 2283782);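 note: hit means loss of impedance signal meaning reduced cell growth or viability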", "procedure,_shortened": "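Continuous-exposure impedance cell analysis uses T-47D cells in charcoal-stripped serum, eight 1:4 dilutions topping at 100 uM final, biological duplicate. Area under the growth curve at 80 h is fitted against DMSO baseline.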", "values": [
      {"smiles": "CCCCOCCOC(=O)COc1nc(Cl)c(Cl)cc1Cl", "outcome": "inactive"},
      {"smiles": "Cc1c(C)c([N+](=O)[O-])c(C(C)(C)C)c([N+](=O)[O-])c1C", "outcome": "inactive"},
      {"smiles": "O=CC1CC1", "AC50": "65 µM (active)"},
      {"smiles": "Cc1ccc(C(C)c2ccc(C)c(C)c2)cc1C", "AC50": "50 µM (active)"},
      {"smiles": "CC1=NN(c2cc(S(=O)(=O)O)ccc2Cl)C(=O)C1N=Nc1ccccc1", "note": "(configuration not stated)", "outcome": "inactive"},
      {"smiles": "CC(=O)OC(C)C", "outcome": "inactive"},
      {"smiles": "COC(=O)c1c(C)cc(O)c(C)c1O", "outcome": "inactive"}
    ]}
  ]
}
